The source of these data is article PMC7862700, “An all-to-all approach to the identification of sequence-specific readers for epigenetic DNA modifications on cytosine”.

Common to all, as to experiment: DAPPL (digital affinity profiling via proximity ligation, sequencing); 10 mM Tris-HCl pH 7.5, 50 mM NaCl, 1 mM DTT, 4% glycerol, room temperature, 30 min; GST-TFs on glutathione beads, 16-mer random dsDNA library, 0.1% formaldehyde crosslink after washing; high values mean tight binding
Common to all, as to details: protein: recombinant; tags: N-terminal GST; dsDNA, one strand shown

One assay deals with T1, FLI1 (Homo sapiens, UniProt Q01543 1-452).
T1 sequence: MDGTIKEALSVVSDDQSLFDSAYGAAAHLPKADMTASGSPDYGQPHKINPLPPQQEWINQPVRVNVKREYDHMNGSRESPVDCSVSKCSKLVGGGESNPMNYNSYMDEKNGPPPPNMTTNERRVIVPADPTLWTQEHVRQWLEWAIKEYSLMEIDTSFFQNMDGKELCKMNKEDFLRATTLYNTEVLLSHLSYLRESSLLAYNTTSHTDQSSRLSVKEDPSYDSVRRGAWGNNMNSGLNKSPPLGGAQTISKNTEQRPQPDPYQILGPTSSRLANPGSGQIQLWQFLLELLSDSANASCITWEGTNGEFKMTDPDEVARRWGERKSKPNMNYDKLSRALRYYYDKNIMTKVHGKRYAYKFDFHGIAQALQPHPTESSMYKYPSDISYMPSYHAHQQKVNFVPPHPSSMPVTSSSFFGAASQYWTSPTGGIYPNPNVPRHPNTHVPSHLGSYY
The method in brief: (§1)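 After expression in yeast as GST fusions, human transcription factors were bound to glutathione beads, DNA-barcoded and mixed with a tag-only sample. The pools were incubated with 200 nmole of a 16-mer random double-stranded DNA library in Tris/NaCl/DTT/glycerol buffer (30 min, room temperature), washed and crosslinked with 0.1% formaldehyde. Proximity ligation with BsaI/T4 ligase ran for 1 h at 37 °C, before PCR amplification and sequencing on an Illumina NextSeq500. Binding signal is a hexamer's read frequency for a factor divided by its frequency for the tag-only sample.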

A further assay deals with T2, GABPA (Homo sapiens, UniProt Q06546 1-454).
T2 sequence: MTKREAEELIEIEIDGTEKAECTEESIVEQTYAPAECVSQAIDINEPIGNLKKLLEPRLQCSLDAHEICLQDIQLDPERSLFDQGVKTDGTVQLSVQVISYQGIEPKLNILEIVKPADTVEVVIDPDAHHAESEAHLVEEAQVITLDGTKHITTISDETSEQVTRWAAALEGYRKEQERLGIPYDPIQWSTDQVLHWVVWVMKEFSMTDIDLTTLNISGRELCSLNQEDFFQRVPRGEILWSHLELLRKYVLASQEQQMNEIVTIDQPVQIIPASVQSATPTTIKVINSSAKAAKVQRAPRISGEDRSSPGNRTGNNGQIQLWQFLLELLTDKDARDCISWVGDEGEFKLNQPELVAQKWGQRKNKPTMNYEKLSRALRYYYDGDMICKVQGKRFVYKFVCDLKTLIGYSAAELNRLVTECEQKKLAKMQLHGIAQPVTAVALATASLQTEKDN
In outline: as §1

For a further assay, the target named is T3, ERG (Homo sapiens, UniProt P11308 1-479).
T3 sequence: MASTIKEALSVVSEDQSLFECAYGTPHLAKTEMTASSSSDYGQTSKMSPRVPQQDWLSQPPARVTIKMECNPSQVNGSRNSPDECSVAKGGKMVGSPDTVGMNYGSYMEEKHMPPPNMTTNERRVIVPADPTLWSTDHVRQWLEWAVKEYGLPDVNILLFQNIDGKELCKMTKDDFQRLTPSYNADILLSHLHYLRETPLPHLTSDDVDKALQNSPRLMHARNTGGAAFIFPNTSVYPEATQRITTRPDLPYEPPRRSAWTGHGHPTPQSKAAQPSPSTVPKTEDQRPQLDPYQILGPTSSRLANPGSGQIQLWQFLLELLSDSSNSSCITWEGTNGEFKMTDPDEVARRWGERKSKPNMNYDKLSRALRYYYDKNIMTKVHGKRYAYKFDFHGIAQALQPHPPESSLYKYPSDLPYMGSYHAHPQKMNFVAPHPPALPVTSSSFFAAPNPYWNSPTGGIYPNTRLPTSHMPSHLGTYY
The method in brief: as §1

The target of a further assay is ELF1 (Homo sapiens, UniProt P32519 1-619). The method in brief:
as §1

Another assay deals with SPIB (Homo sapiens, UniProt Q01892 1-262). The method in brief:
as §1

A further assay addresses T4, ELK3 (Homo sapiens, UniProt P41970 1-407).
T4 sequence: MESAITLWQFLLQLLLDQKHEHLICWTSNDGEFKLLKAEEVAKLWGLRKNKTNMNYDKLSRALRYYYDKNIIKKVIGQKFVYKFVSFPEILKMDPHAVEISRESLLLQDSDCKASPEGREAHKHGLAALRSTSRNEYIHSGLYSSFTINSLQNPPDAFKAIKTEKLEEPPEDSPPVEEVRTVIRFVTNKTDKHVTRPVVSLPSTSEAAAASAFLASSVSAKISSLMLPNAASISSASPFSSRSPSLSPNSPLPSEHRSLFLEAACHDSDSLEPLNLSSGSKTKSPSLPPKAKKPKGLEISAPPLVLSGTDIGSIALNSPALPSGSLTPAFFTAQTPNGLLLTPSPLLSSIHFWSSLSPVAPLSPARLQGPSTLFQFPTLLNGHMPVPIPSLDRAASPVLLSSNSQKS
The method in brief:
as §1

Another assay concerns the target ETV5 (Homo sapiens, UniProt P41161 1-510). In outline: as §1
The next assay concerns the target T5, SPIC (Homo sapiens, UniProt Q8N5J4 1-248).
T5 sequence: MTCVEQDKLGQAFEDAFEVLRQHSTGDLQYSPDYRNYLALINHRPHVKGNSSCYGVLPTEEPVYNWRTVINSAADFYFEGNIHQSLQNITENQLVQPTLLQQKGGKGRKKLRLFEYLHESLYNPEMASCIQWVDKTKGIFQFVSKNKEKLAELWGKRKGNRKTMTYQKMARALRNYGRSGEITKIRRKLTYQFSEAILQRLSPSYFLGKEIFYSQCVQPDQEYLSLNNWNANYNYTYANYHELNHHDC
The method in brief: as §1

Another assay deals with ELF4 (Homo sapiens, UniProt Q99607 1-663). In outline:
as §1

In the next assay the target is ETV1 (Homo sapiens, UniProt P50549 1-477). The method in brief: as §1
For a further assay, the target named is T6, ELF5 (Homo sapiens, UniProt Q9UKW6-2 1-255).
T6 sequence: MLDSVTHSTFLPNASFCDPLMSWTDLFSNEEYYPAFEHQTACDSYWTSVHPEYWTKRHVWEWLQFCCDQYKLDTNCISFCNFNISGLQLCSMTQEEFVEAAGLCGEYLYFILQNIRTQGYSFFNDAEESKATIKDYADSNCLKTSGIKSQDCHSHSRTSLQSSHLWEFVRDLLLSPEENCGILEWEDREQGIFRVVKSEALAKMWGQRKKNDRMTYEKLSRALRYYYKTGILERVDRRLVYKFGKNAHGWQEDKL
The method in brief: as §1

Chain of ELF1 (P32519 whole entry): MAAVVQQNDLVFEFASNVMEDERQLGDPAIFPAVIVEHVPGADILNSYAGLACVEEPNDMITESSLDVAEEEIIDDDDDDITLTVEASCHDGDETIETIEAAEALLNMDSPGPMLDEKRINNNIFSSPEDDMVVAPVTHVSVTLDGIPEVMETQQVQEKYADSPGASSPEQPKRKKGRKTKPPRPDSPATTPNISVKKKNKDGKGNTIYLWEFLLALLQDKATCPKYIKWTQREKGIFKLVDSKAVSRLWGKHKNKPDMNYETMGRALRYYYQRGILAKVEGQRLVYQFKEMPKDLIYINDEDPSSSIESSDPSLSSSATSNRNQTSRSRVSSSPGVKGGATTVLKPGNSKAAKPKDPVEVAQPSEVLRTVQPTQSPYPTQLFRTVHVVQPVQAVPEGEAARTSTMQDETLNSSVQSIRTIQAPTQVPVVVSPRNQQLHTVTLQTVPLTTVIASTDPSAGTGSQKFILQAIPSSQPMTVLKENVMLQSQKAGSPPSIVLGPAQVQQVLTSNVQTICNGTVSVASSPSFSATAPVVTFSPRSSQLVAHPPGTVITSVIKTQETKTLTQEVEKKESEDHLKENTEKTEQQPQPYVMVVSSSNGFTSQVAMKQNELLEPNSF
Chain of SPIB (Q01892 whole entry): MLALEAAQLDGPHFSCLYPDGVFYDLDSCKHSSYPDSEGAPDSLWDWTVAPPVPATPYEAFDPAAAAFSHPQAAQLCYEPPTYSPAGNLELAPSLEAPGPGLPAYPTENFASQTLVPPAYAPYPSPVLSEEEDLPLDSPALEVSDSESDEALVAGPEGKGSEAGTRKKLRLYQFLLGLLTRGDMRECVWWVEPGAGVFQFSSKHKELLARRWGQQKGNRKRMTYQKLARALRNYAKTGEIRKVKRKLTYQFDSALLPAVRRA
Chain of ETV1 (P50549 whole entry): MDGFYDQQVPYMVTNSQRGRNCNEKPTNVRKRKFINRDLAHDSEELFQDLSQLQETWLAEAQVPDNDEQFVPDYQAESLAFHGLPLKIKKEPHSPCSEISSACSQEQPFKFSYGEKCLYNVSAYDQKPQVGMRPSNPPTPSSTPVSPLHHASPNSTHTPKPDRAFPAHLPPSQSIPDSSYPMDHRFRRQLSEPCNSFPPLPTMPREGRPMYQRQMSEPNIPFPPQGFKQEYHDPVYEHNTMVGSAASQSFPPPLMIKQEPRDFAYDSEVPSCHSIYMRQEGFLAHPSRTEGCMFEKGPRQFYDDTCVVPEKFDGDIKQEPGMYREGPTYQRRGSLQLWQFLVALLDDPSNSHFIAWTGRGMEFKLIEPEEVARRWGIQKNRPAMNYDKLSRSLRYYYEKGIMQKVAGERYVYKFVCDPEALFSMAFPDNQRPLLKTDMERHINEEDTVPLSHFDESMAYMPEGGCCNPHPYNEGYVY
Chain of ETV5 (P41161 whole entry): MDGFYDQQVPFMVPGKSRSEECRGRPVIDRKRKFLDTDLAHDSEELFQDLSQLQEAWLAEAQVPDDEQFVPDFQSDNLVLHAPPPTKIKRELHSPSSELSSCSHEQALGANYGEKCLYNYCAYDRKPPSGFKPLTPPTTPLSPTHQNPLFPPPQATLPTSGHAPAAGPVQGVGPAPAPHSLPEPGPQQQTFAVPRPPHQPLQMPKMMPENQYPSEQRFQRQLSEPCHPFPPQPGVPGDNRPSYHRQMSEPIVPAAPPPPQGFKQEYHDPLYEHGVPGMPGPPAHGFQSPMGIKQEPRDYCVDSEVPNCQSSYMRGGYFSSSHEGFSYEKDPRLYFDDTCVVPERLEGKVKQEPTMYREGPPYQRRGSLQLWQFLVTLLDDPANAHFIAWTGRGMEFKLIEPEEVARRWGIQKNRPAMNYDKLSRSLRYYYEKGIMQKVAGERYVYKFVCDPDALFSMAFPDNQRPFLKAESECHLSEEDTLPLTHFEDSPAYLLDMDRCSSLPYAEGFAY
Chain of ELF4 (Q99607 whole entry): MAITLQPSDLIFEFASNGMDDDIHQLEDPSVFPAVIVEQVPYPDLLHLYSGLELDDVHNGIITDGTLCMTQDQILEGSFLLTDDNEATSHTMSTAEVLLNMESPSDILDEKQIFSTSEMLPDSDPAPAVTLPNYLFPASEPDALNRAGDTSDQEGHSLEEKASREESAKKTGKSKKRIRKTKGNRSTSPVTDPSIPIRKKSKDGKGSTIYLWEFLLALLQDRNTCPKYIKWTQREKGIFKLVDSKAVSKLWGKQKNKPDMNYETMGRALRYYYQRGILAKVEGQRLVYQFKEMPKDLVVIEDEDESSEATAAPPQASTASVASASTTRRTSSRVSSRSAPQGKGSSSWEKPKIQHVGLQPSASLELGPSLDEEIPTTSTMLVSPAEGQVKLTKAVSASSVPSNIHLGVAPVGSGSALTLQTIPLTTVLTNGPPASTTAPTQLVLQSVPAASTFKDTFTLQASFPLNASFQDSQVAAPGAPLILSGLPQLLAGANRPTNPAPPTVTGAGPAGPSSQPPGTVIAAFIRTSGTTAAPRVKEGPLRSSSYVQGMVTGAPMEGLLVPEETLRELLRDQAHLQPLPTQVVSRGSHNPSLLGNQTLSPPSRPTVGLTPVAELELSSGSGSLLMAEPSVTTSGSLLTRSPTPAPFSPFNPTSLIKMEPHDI

With TACGGT, the binding signal in the assay with FLI1 is 1.01 fold enrichment (6-mer frequency, TF over GST control); with GABPA, 1.02 fold enrichment (6-mer frequency, TF over GST control); in the assay with ERG, 1.02 fold enrichment (6-mer frequency, TF over GST control); in the assay with ELF1, 1.01 fold enrichment (6-mer frequency, TF over GST control); in the assay with SPIB, 1.02 fold enrichment (6-mer frequency, TF over GST control); with ELK3, 1.11 fold enrichment (6-mer frequency, TF over GST control). Further, the binding signal in the assay with ETV5 was 1.04 fold enrichment (6-mer frequency, TF over GST control); with SPIC, 1.02 fold enrichment (6-mer frequency, TF over GST control); with ELF4, 1.05 fold enrichment (6-mer frequency, TF over GST control); with ETV1, 1.01 fold enrichment (6-mer frequency, TF over GST control); in the assay with ELF5, 1.04 fold enrichment (6-mer frequency, TF over GST control).
